The record followed here is PubChem BioAssay (NCI).

SMILES strings stand for the structures. Values joined by “and” are separate entries in the source; they are usually repeats but may differ in a detail not shown here. Equal values may be shown once. Compounds without any hit were thinned out: in the full panel of roughly 79,000, 15% have a hit. A number with no mark means an inactive call. Active and inactive are the calls of the source. Cut-off read from the data, not from the text of the source: active = growth inhibition above about 70%; inactive = the rest.

Assay [1] is described as follows: NCI Yeast Anticancer Drug Screen. Data for the rad50 strain (AID 155).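 Note: 0% = growth of vehicle-only cultures of the same strain.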 As to conditions: S. cerevisiae rad50 strain growth inhibition, hits give high values; at 50.0 µM unless noted. The gist of the method:
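Inhibition values express reduced yeast growth in compound-treated cultures relative to vehicle-treated controls.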

Assay [2] can be described thus: NCI Yeast Anticancer Drug Screen. Data for the mec2-1 strain (AID 157). Particulars: S. cerevisiae mec2-1 strain, hits give high values; at 50.0 µM unless noted. The method, boiled down:
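Using mec2-1 yeast: add compound, measure growth, express inhibition versus vehicle-treated cultures.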

The nature of assay [3]: NCI Yeast Anticancer Drug Screen. Data for the sgs1 mgt1 strain (AID 161).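 Note: 0% = growth of cultures given vehicle only.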 As to conditions: S. cerevisiae sgs1 mgt1 strain, hits give high values; at 50.0 µM unless noted. The gist of the method:
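Compounds are added to genetically altered yeast, and growth is compared with cultures given vehicle alone to give percent inhibition.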

Assay [4] is described as follows: NCI Yeast Anticancer Drug Screen. Data for the cln2 rad14 strain (AID 165).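 Note: 0% = growth equal to vehicle treated cultures.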 As to conditions: S. cerevisiae cln2 rad14 strain, hits give high values; at 50.0 µM unless noted. The gist of the method:
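Yeast strain cln2 rad14, bearing defects in cell cycle control and DNA repair, serves as the test system; values reflect growth inhibition compared with vehicle.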

Assay [5] is described as follows: NCI Yeast Anticancer Drug Screen. Data for the bub3 strain (AID 167). As to conditions: S. cerevisiae bub3 mutant strain, hits give high values; at 50.0 µM unless noted. The gist of the method:
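Steps: expose the mutant yeast strain to compound; grow alongside vehicle-treated cultures; measure growth; express inhibition against the vehicle cultures.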

Assay [6] can be described thus: NCI Yeast Anticancer Drug Screen. Data for the mlh1 rad18 strain (AID 175). Particulars: S. cerevisiae mlh1 rad18 strain growth inhibition, hits give high values; at 50.0 µM unless noted. The gist of the method:
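Steps: expose repair-defective yeast to compound; measure growth; express inhibition against vehicle-treated controls.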

For the compound `CCN(CC)CCNc1cc(OC)c(OC)cc1[N+](=O)[O-]`, the growth inhibition is -35% in assay [1]; 14.4% in assay [2]; 5.7% in assay [3]; -7.45% in assay [4]; -0.45% in assay [5]; -15% in assay [6].
Take `Cc1ccc(C(=O)C[n+]2ccc3ccccc3c2)c(O)c1`: the growth inhibition in assay [1] was -17.1%; in assay [2], -17.9%; in assay [3] it was -20.2%; in assay [4] it was -51.9%; in assay [5], -14.3%; in assay [6] it was 1.25%.
Take `Cc1sc2nc3n(c(=O)c2c1C)N=CN(c1ccc(Cl)cc1)C3`: the growth inhibition in assay [1] was 5.5%; in assay [2], 5.1%; in assay [3], 7.8%; in assay [4] it was -3.15%; in assay [5] it was 0.05%; in assay [6] it was -45.2%.
For `CC(C)(C)OC(=O)/N=C/c1c(O)c2ccccc2oc1=O`, the growth inhibition in assay [1] was -36.5%; in assay [2], -20.5%; in assay [3], -21.8%; in assay [4] it was 9.75%; in assay [5], -17.4%; in assay [6] it was -26%.
For `CC(=O)Nc1ccc(S(=O)(=O)NC(C)=O)cc1`, the growth inhibition was -5.8% in assay [1]; -8.75% in assay [2]; -2.7% in assay [3]; -20.4% in assay [4]; 6.7% in assay [5]; 12.6% in assay [6].
Take `Cc1ccc(OC/C=C/CSc2ccc(Br)cc2)cc1`: the growth inhibition in assay [1] is 4.95%; in assay [2], 4.75%; in assay [3], 2.4%; in assay [4] it was -2.4%; in assay [5] it was -19.9%; in assay [6] it was -24.9%.
Regarding `CSc1nc(C)cc(=O)[nH]1`, the growth inhibition was -12.1% in assay [1]; -2.95% in assay [2]; -17.9% in assay [3]; 20% in assay [4]; 5.5% in assay [5]; -13.3% in assay [6].
`COC1CCC2C3CCC(C3)C12` (stereo unspecified): the growth inhibition was 26.9% in assay [1]; -2% in assay [2]; 6.4% in assay [3]; 5.05% in assay [4]; -12.9% in assay [5]; -10.2% in assay [6].
`O=Cc1c[nH]c2ccc(F)cc12`: the growth inhibition is 9.85% in assay [1]; -19.4% in assay [2]; 20.6% in assay [3]; 14.3% in assay [4]; 19.9% in assay [5]; 23.4% in assay [6].
As to `COc1ccccc1NC(=O)C1=C(C)NC(C)=C(C(=O)Nc2ccccc2OC)C1c1ccccc1F`, the growth inhibition in assay [1] was 32%; in assay [2], 5.35%; in assay [3], 17.1%; in assay [4], 16%; in assay [5] it was -1.05%; in assay [6], 15.7%.
As to `Nc1cc(N)c(N)cc1N`, the growth inhibition in assay [1] is -30.1% and -6.2%; in assay [2], 16.8% and -29.1%; in assay [3] it was 13% and -4.9%; in assay [4], -1.7% and 21.8%; in assay [5], 41.7% and -13.9%; in assay [6] it was 15% and 8.75%.
As for `Cn1c(=O)[nH]c2ccc(Cl)cc2c1=O`, the growth inhibition in assay [1] was 2.75%; in assay [2] it was -5.85%; in assay [3], -3.25%; in assay [4], -67.8%; in assay [5], 8.15%; in assay [6] it was 5.85%.
In the case of `CSC(=Nc1ccccc1Cl)NC(=O)c1ccc(Br)cc1`, the growth inhibition was -9.65% in assay [1]; 20.7% in assay [2]; 5.7% in assay [3]; 19.3% in assay [4]; 7.8% in assay [5]; -8.4% in assay [6].
For the compound `COc1cc(C2c3cc4c(cc3OC3(O)CCCC23)OCO4)cc(OC)c1OC` (stereo unspecified), the growth inhibition in assay [1] was -0.85%; in assay [2], 3.55%; in assay [3], 2.45%; in assay [4], -25.1%; in assay [5], 3.15%; in assay [6], -2.25%.
On to `C[N+]12CCCCC1C(CN1C(=O)c3ccccc3C1=O)CCC2` (stereo unspecified), for which the growth inhibition in assay [1] is 0.65%; in assay [2] it was -6.05%; in assay [3] it was 35.7%; in assay [4] it was 10.9%; in assay [5] it was 28.8%; in assay [6], -40%.
Turning to `COc1ccc(Br)cc1C1OC(=O)c2c(OC)c(OC)cc([N+](=O)[O-])c21` (stereo unspecified), the growth inhibition in assay [1] was 33.9%; in assay [2] it was 5.25%; in assay [3] it was 20.5%; in assay [4], 8.2%; in assay [5] it was 2.3%; in assay [6], 18.2%.
With `C1=C(c2ccccc2)N(C2CCCCC2)C(c2ccccc2)=CN1Cc1ccccc1`, the growth inhibition in assay [1] was 45%; in assay [2], 31.9%; in assay [3] it was 69.5%; in assay [4], 42%; in assay [5], 50.1%; in assay [6], 70.8% (active).
As to `COc1cc(C2c3cc4c(cc3[C@H](OCCN(C)C)[C@@H]3COC(=O)C23)OCO4)cc(OC)c1O` (stereo partly specified), the growth inhibition in assay [1] was 83.2% (active); in assay [2], 87.7% (active); in assay [3], 83.3% (active); in assay [4], 67.8%; in assay [5], 78.2% (active); in assay [6] it was 82.6% (active).
`COc1ccc(/C=C2\CNC/C(=C\c3ccc(OC)cc3)C2=O)cc1`: the growth inhibition was 34% in assay [1]; 1.75% in assay [2]; 55.2% in assay [3]; 37.5% in assay [4]; 15.3% in assay [5]; 34.1% in assay [6].
Regarding `S=c1nc[nH]c2c1ncn2Cc1ccco1`, the growth inhibition in assay [1] is 5.85%; in assay [2], -12.9%; in assay [3], -11.3%; in assay [4], 0.55%; in assay [5] it was -46.2%; in assay [6], 5%.
On to `COC(=O)C1=CO[C@@H](OC2OC(CO)C(O)C(O)C2O)[C@H]2[C@@H]1C=C[C@@]21C=C([C@H](C)OC(=O)/C=C/c2ccc(OC3OC(CO)C(O)C(O)C3O)cc2)C(=O)O1` (stereo partly specified), for which the growth inhibition is -18.4% in assay [1]; -18.6% in assay [2]; -20.1% in assay [3]; -6.15% in assay [4]; 2.65% in assay [5]; -20.1% in assay [6].
